# USP28 block: inhibitors of human USP28 deubiquitinase. purified USP28, Ub-rhodamine cleavage fluorescence, 30 min. inhibition, % at 25 µM. AID 1645857, 2021. Ubiquitin carboxyl-terminal hydrolase 28 (Homo sapiens), Q96RU2. 47,000 compounds, 3% hits
# Target sequence (Q96RU2 whole entry, looked up): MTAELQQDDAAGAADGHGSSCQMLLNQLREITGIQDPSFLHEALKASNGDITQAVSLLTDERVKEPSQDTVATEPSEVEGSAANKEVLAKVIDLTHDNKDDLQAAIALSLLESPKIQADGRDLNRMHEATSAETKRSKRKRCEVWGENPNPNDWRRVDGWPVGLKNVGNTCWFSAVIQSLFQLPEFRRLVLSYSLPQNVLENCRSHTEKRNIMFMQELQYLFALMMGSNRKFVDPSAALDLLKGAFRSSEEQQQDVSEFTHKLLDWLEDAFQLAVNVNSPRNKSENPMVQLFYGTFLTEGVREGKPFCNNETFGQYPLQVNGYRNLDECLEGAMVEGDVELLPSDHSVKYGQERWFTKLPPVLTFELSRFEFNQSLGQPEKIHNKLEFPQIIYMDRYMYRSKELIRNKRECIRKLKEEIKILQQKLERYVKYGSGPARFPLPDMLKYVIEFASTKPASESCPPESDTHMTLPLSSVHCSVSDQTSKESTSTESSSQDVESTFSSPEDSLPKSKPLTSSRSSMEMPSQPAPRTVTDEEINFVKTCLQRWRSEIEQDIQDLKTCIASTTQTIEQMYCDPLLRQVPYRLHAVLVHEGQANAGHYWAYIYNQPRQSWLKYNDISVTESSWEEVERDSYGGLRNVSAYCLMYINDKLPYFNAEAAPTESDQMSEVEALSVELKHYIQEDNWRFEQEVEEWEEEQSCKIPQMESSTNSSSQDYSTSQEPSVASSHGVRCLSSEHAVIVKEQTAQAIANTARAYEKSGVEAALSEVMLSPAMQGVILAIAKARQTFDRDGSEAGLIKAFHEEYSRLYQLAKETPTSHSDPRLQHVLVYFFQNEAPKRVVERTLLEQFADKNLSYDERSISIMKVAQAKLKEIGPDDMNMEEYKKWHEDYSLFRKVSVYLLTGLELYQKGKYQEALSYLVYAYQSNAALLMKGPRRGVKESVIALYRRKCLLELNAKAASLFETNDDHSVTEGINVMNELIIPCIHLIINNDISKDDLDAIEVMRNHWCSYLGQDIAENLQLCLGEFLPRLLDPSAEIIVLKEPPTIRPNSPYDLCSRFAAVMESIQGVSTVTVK
# USP17 block: inhibitors of human USP17 deubiquitinase. 47,000 compounds, 6.5% hits. Ubiquitin carboxyl-terminal hydrolase 17-like protein 5 (Homo sapiens), A8MUK1. purified USP17, Ub-rhodamine cleavage fluorescence, 3 h. inhibition, % at 50 µM
# USP30 block: inhibitors of human USP30 deubiquitinase; Ubiquitin carboxyl-terminal hydrolase 30 (Homo sapiens), Q70CQ3; purified USP30, Ub-rhodamine cleavage fluorescence; inhibition, % at 25 µM; 47,000 compounds, 5.3% hits
# USP8 block: inhibitors of human USP8 deubiquitinase; Ubiquitin carboxyl-terminal hydrolase 8 (Homo sapiens), P40818; purified USP8, Ub-rhodamine cleavage fluorescence, 30 min; inhibition, % at 20 µM; 47,000 compounds, 4.2% hits; AID 1645853, 2021
# Active calls of the source: *; i = inactive; / = no result given. This is a sample that favours compounds with a hit; in the whole collection about 14% have one here. No stated cut-off is given here; in the data, active means inhibition above about 30%; inactive means the rest.
SMILES,USP28 block,USP17 block,USP30 block,USP8 block
O=C(c1cnc2oc3ccccc3c2c1)c1ccccc1O,11,12,-3,10
Cc1ccc(NC(=O)COC(=O)c2cc(Cl)cc(Cl)c2N)cc1S(=O)(=O)N1CCCCC1,-11,-11,-65,-22
COc1ccccc1NC(=O)c1c(O)c2cccnc2n(-c2ccccc2)c1=O,3,8,14,33*
Cc1cc(C)c2cc(CN(Cc3cccnc3)C(=O)Nc3ccc(F)cc3)c(=O)[nH]c2c1,11,18,18,7
CC(=O)Nc1cc(-c2cnn(C)c2)cn2c(-c3cnn(C)c3)cnc12,-37,-4,-184,2
COc1ccc(OC)c(NC(=O)C2=C(C)Nc3ncnn3C2c2ccccc2OCc2ccc(C)cc2)c1 (stereo not given),-3,58*,-20,1
COc1cccc(OC)c1C(=O)Nc1c(NCc2ccccc2)c2ccccc2oc1=O,18,30*,17,-52
O=C(Nc1cc(F)ccc1F)C1CCCN(S(=O)(=O)N2CCCCCC2)C1 (stereo not given),1,8,2,7
CCOC(=O)C(C)Sc1ncnc2c1sc1nc(N3CCCC3)c3c(c12)CC(C)(C)OC3 (stereo not given),-12,-7,-70,46*
COc1ccccc1CNC(=O)c1oc(=O)c2ccccc2c1-c1ccc(C)cc1,25,21,40*,10
O=C(c1cnn2ccccc12)N1CCN(S(=O)(=O)/C=C/c2ccccc2)CC1,11,11,33*,5
CSc1nc2ncc3c(=O)n(CCc4ccccc4)ccc3n2n1,8,62*,44*,16
COc1cccc(C2CC(=O)Nc3c2sc(C(=O)O)c3-c2ccc(C)cc2)c1 (stereo not given),3,14,30*,17
Cn1ccc2ccn(Cc3nc(-c4ccccn4)no3)c(=O)c21,15,2,1,15
Cc1cccc(NC(=O)N2CCN(c3ncccc3-c3nnc(C4CC4)o3)CC2)c1,4,0,8,-25
Cc1cccc2c(=O)n(C)c(CCC(=O)NCc3cc(F)ccc3F)nc12,9,38*,45*,5
CCC(=O)Nc1nc2cc(NC(=O)Nc3cccc(C)c3)ccc2s1,16,13,38*,29
Clc1ccccc1Cn1c(/C=C/c2ccccc2)nc2ccccc21,23,20,-12,13
COC(=O)c1ccc(COC(=O)c2cc(C)nc3ccccc23)cc1,-5,-2,-10,-1
Cc1ccc(NC(=O)Cn2c(Nc3cccc(C)c3)nc(C)cc2=O)cc1,16,36*,58*,3
O=C(Cc1cccc2ccccc12)N1CC(c2nc(Cc3ccccc3)no2)C1,1,5,1,-7
Cc1ccccc1C(=O)NCCn1cc(SCC(=O)Nc2ccc3c(c2)OCCO3)c2ccccc21,57*,22,89*,-19
NS(=O)(=O)c1cccc(NCc2nc3scc(-c4ccccc4)c3c(=O)[nH]2)c1,48*,43*,32*,6
CCCCC(=O)N1c2ncnn2C(c2ccccc2OC)CC1c1ccc(C)cc1 (stereo not given),2,0,4,10
O=c1c(NCc2ccccc2Cl)nccn1Cc1ccc(F)cc1,30*,19,30*,21
SMILES,USP28 block,USP17 block,USP30 block,USP8 block
O=C(Nc1cccc(Cl)c1F)c1cnc(-c2ccccc2)nc1-c1ccncc1,-147,-126,i,2
CC(=O)Nc1cc(-c2cccc(O)c2)cn2c(-c3cnn(C)c3)cnc12,13,61*,36*,-9
O=C(Nc1ccc(F)c(F)c1)c1cnc(N2CCOCC2)nc1,11,7,3,9
CC1(C)CC(NC(=O)c2nc(-c3ccc(F)cc3)no2)CC(C)(C)N1,6,16,34*,24
COc1ccccc1CNC(=O)c1c(O)c2cnn(-c3cccc(C)c3)c2[nH]c1=O,76*,39*,11,82*
COc1ccc(-c2nc(Cn3nnc(-c4nc(-c5ccccc5C)no4)c3C)c(C)o2)cc1,-50,-50,-187,-43
CNc1cc(C)nc(C2CN(C(=O)c3ccc4n[nH]nc4c3)CCO2)c1 (stereo not given),2,9,5,1
O=C(CSc1ccc2ccccc2c1)Nc1ccc2c(c1)OCCCO2,21,4,12,-66
CC(=O)C1=C(O)[C@@]2(O)C(=O)c3c(c(C)c4ccc(C)c(O)c4c3O)C[C@H]2[C@@H](N)C1=O,66*,49*,-126,-104
O=C(c1ccc[nH]1)N1CCC2(CC1)CC(c1cccnc1)c1ccccc12 (stereo not given),14,19,19,-106
O=c1[nH]c(Cc2ccc([N+](=O)[O-])cc2)nc2scc(-c3ccccc3)c12,-1,-21,-69,-13
Cc1nc2nc(C(c3ccccc3)c3ccccc3)[nH]n2c(=O)c1Cc1ccccc1,21,45*,20,27
O=C(COc1ccccc1)Nc1nnc(-c2ccc(Br)cc2)s1,-6,0,-2,0
CCOc1ccc(NS(=O)(=O)c2c[nH]c3ccc([N+](=O)[O-])cc23)cc1,15,53*,63*,-12
COc1ccc([C@@H]2CN(Cc3ccc(OC)c(CO)c3)C[C@]23CCCCC(=O)N3)cc1,-12,-12,-63,1
O=C(c1ccco1)N1CCN=C1SCc1ccccc1F,75*,-12,-3,1
C=C(C/C=C/C(C)(C)O)[C@H]1CC[C@]2(C)[C@@H]1CC[C@@H]1[C@@]3(C)CC[C@H](O)C(C)(C)[C@@H]3CC[C@]12C,14,15,27,2
COc1ccc(C(=O)N2CCN(CCCc3c[nH]c4ccc(F)cc34)CC2)cc1,-7,-3,-5,-55
OCCSc1nnc(N2CCCC2)n1-c1cccc(Cl)c1,11,4,18,3
CC1CCN(Cc2nnc(-c3cn(CC(=O)NC4CCCCC4)c4ccccc34)o2)CC1,5,35*,60*,8
COc1cc2c(cc1OC)CN(c1ncnc3scc(-c4ccccc4)c13)CC2,1,-42,-28,37*
COc1cccc(NC(=O)C2CCN(C(=O)c3cc(-c4cccnc4)n[nH]3)CC2)c1,57*,0,9,12
CSC1=NCCN1C(=O)c1cc2ccccc2o1,9,6,19,0
CC1Oc2ccc(NC(=O)c3cccc(S(=O)(=O)N4CCc5ccccc5C4)c3)cc2NC1=O (stereo not given),10,31*,-14,-7
COc1ccc2c(C)c(CC(=O)N3CCN(c4ccccc4)CC3)c(=O)oc2c1,9,-11,12,-3
CCc1ccc2[nH]c(=O)c(CN(C(=O)Nc3ccccc3Cl)C3CCCC3)cc2c1,1,14,17,7
Cc1ccc(NC(=O)c2ccc3c(=O)n4c(nc3c2)CCCCC4)cc1S(=O)(=O)N1CCOCC1,/,36*,/,10
O=C(c1cccc(C(F)(F)F)c1)N1CCN(c2ccc(-c3ccncc3)nn2)CC1,7,-2,17,2
